Only a selection was taken, and hits are over-represented in it overall.
RMI FANCM FP: RMI-FANCM interaction inhibition | Fluorescence polarization, RMI core complex with F-MM2 peptide; active compounds read low | FP signal (polarization) at 33 µM | 70,000 compounds, 0.58% hits; in the data active means FP signal below about 40
Hits are given with their value; n = inactive; ! = a repeat was not active.

SMILES	RMI FANCM FP
COc1cc(C(=O)N2CCN(Cc3nc(C(C)(C)C)cs3)CC2)cc(OC)c1OC	n
CN1C(=O)c2cccc(N)c2C1=O	-41
Cn1c(-c2ccccn2)n[nH]c1=S	n
Cc1nnc(SCC(=O)N2CCN(c3ccccc3)CC2)c2c1cnn2-c1ccc(F)cc1	n
CCN1CCC[C@H]1CNC(=O)c1c(OC)ccc(I)c1O	n
N#Cc1ccc(Cl)nn1	n
CC(C)(C)c1ccc(-n2cccc2)c([N+](=O)[O-])c1	n
C=CCN1C(=O)NC(C)(C)C1=O	n
C=CCNC(=O)Cc1csc(SCc2ccc(Br)cc2)n1	n
S=C(NCCNC(=S)NCC1CC1)NCC1CC1	n
CC1C(=O)N2CCCc3cc(NC(=O)C(C)(C)C)cc1c32 (configuration not stated)	n
COc1ccccc1OCC(=O)Nc1c(C(=O)Nc2ccc(Cl)cc2)oc2ccccc12	n
COc1ccc(-c2c(C#N)c(SCC(=O)c3ccc4c(c3)OCO4)nc3c2C(=O)CC(C)(C)C3)cc1	n
Cc1c(C)c2c(c(C)c1O)CCC(C)(C(=O)O)O2 (configuration not stated)	1
Cc1cc(-c2nnc(NC(=O)Cc3cccs3)o2)n(C)n1	n
NC(=O)C1Cc2ccccc2N1C(=O)CCCN1C(=O)c2ccccc2C1=O (configuration not stated)	n
O=C1Sc2cccc3cccc1c23	58
COc1ccc(CCNC(=O)CSc2nc(-c3ccccc3F)nc3c2c(=O)n(C)c(=O)n3C)cc1OC	n
O/N=C\c1ccc(-c2cccs2)s1	n
Cc1nc2cc3ccccc3cc2c(=O)n1/N=C\N(C)C	8
Cc1cc(NS(=O)(=O)c2ccc(NC(=O)c3cc(Cl)ccc3[N+](=O)[O-])cc2)no1	n
COC(=O)c1ccc(NC(=O)COc2coc(CN3CCN(C(=O)c4ccco4)CC3)cc2=O)cc1	n
Cc1ccc(C)c(Cn2cnc3c(-c4cccc(Cl)c4)csc3c2=O)c1	n
O=S(=O)(CCCOc1ccc(F)cc1)NC1CCCCC1	n
COc1ccc(CC(=O)NNC(=O)c2ccc(=O)n(Cc3ccc(Cl)cc3)c2)cc1	n
SMILES	RMI FANCM FP
CCOc1cccc2cc(-c3csc(NC(=O)c4ccc(C(C)=O)cc4)n3)oc12	n
Cc1cc(NC(=O)COc2ccc(Cl)cc2Cl)n(C(C)C)n1	n
Cc1cc(Sc2nnc(N=CN(C)C)s2)c2ccccc2n1	n
Cc1ccc(C)c(CSc2nccn3nc(-c4ccc(C)c(C)c4)cc23)c1	n
C=CCN1C(=O)/C(=C\c2cc(C)n(-c3ccc(F)cc3)c2C)C(C(=O)OC)=C1C	31
Cc1nc(-n2nc(-c3ccco3)cc2NC(=O)Cc2ccc(F)cc2)[nH]c(=O)c1C	n
Cc1cc(Nc2ccc(S(=O)(=O)Nc3nccs3)cc2)c2ccc(C(F)(F)F)cc2n1	n
O=C(CSc1nnc(-c2cccnc2)o1)NCc1ccco1	n
CCOc1ccccc1C(=O)NCC1CCN(Cc2cccs2)CC1	n
CCOc1cccc2cc(-c3csc(NC(=O)c4ccc(S(=O)(=O)N5CCCc6ccccc65)cc4)n3)oc12	n
Nc1nc(C(F)(F)F)c(-c2cccc(C(F)(F)F)c2)s1	n
Cc1cc(F)ccc1S(=O)(=O)ON1C(=O)c2ccccc2C1=O	27
C=CCn1c(SCC(=O)c2cc(C)n(-c3ccc(C)c(C)c3)c2C)nc2scc(-c3ccc(F)cc3)c2c1=O	n
CC(=O)OC[C@H](OC(C)=O)[C@@H](OC(C)=O)[C@@H](C#N)OC(C)=O	n
C=CCn1c(N)c(S(=O)(=O)c2ccc(Cl)cc2)c2nc3ccccc3nc21	n
Nc1c(-c2ccccc2)sc2nc(-c3ccccc3)cc[n+]12	11
Cc1c(C(=O)N2CCN(C3c4ccccc4-c4ccccc43)CC2)cnn1-c1ccccc1	n
Cc1nc(-n2nc(-c3ccco3)cc2NC(=O)c2cc3ccccc3o2)[nH]c(=O)c1C	23
CCOCC(=O)Nc1cc(-c2ccco2)nn1-c1nc(C)c(C)c(=O)[nH]1	n
COc1ccc(N2CCN(C(=O)C34CCC(C)(C(=O)C3)C4(C)C)CC2)cc1 (configuration not stated)	n
COc1ccc(/C=C2\SC(=S)N(CCC(=O)Nc3cc(C)on3)C2=O)cc1OC	n
Cc1csc2sc(-c3ccn[nH]3)c(C)c12	n
Oc1c(Cl)cc(Cl)cc1/C=N\NC(=S)NC1CC2CCC1C2 (configuration not stated)	11
CCOC(=O)COc1ccc(-c2cc(-c3ccccc3)c3cc(Cl)ccc3n2)cc1	n
Oc1c(Cl)cc(Cl)cc1C=NCC1CCC(CN=Cc2cc(Cl)cc(Cl)c2O)CC1 (configuration not stated)	10
SMILES	RMI FANCM FP
O=C(CC1CCCCN1S(=O)(=O)c1ccc(F)cc1)NCCc1c[nH]c2ccccc12 (configuration not stated)	n
CCc1cc(Cl)c(OC)c(C(=O)NC[C@@H]2CCCN2CC)c1O	n
O=C(O)c1cc(O)c2c(c1)[C@@H]([C@H]1c3cc(C(=O)O)cc(O)c3C(=O)c3c(O[C@H]4O[C@H](CO)[C@@H](O)[C@H](O)[C@H]4O)cccc31)c1cccc(O[C@H]3O[C@H](CO)[C@@H](O)[C@H](O)[C@H]3O)c1C2=O	22
CCOc1ccc(-c2noc(CSc3nc4ccsc4c(=O)n3-c3cccc(OC)c3)n2)cc1	n
COc1cc(OC)cc(C(=O)NCCn2ncc3c(NCCc4ccccc4)ncnc32)c1	n
O=C1Cc2ccccc2C1=C1Cc2ccccc2C1	n
CC(C)N1CCc2nc(SCC(=O)Nc3ccc(F)c(Cl)c3)[nH]c(=O)c2C1	n
Cc1cc(Nc2ccc(N(C)C)cc2)c2ccc(C(F)(F)F)cc2n1	19
O=C(O)c1cccnc1SC1CC(=O)N(c2ccc(Cl)cc2[N+](=O)[O-])C1=O (configuration not stated)	n
O=C(Nc1cccc2c1CCCC2)c1cnc2n(c1=O)CCS2	n
S=C(NCc1cccnc1)SCc1cc(Cl)sc1Cl	n
CCOC(=O)c1c(N)sc(C)c1-c1ccccc1	n
COc1ccc(Cl)cc1C(=O)Nc1ccc2c(c1)N(C)C(=O)C(C)(C)CO2	n
Cc1sc(N)c(C(=O)c2cccc(C(F)(F)F)c2)c1C	n
CN(/C=C1\Oc2cc(O)ccc2C1=O)Cc1ccccc1	14
O=C(c1ccc2nsnc2c1)N1CCN(C2c3ccccc3-c3ccccc32)CC1	n
NC(=O)N1c2ccccc2CC(=O)c2ccccc21	-8!
CCN(CC)c1ccc(C(=O)OCC(=O)c2ccc(Cl)cc2)cc1	n
CC(=O)Nc1cccc(NC(=O)CSc2nc(CC(=O)Nc3cccc(C)c3C)cs2)c1	n
COC(=O)c1ccc2c(=O)n(CC(=O)NCCc3ccc(S(N)(=O)=O)cc3)c(=S)[nH]c2c1	n
N#C/C(=C/c1ccoc1-c1ccc([N+](=O)[O-])cc1)C(N)=S	24
O=C(Nc1sc2ccccc2c(=O)c1-c1ccc2c(c1)OCO2)c1cccs1	n
O=C(N=Nc1c(O)[nH]c2ccc([N+](=O)[O-])cc12)c1ccncc1	n
CC(C)n1c(=O)oc2ccc(Cl)cc21	n
N#Cc1c(N=Cc2cccs2)sc2c1CCCC2	n
SMILES	RMI FANCM FP
N#C/C(=C\Nc1cc([N+](=O)[O-])ccc1F)c1nc(-c2cc3ccccc3oc2=O)cs1	n
CC1(C)OC(=O)C(=CNc2cc(C(F)(F)F)cc(C(F)(F)F)c2)C(=O)O1	n
CCCN1CCCc2cc(CCNC(=O)c3ccccc3C)ccc21	n
Cc1sc(N)c(C(N)=O)c1C	15
CCN(CC)C(=O)Cn1cc(SCC#N)c2ccccc21	n
O=C(/C=C/c1ccco1)c1c(-c2ccccc2)c2cc(Br)ccc2[nH]c1=O	n
CSc1cccc(NC(=O)Cn2nc3ccc(SC(C)(C)C)nn3c2=O)c1	n
CCC(C(=O)Nc1cc(-c2ccco2)nn1-c1nc(C)c(C)c(=O)[nH]1)c1ccccc1 (configuration not stated)	31
CCOC(=O)/C=C/C(=O)Nc1sc(C)c(C)c1C(N)=O	n
OCCNc1ccc(NCCO)nn1	n

Screens from PubChem BioAssay.
